We go through 6 compounds from ChEMBL document CHEMBL1961873, “Compounds: GSK PKIS; Assays: Nanosyn kinase panel” (2012).

Assay [1] deals with High affinity nerve growth factor receptor (Homo sapiens) (UniProt P04629). The conditions noted are these: at 1 µM.
Assay [2] has as its target BDNF/NT-3 growth factors receptor (Homo sapiens) (UniProt Q16620). The note with it: at 0.1 µM.
Assay [3] shares this target. The conditions noted are these: at 1 µM.
Assay [4] concerns the target NT-3 growth factor receptor (Homo sapiens) (UniProt Q16288). The note with it: at 0.1 µM.
The target is the same in assay [5]. The conditions noted are these: at 1 µM.
Assay [6] has as its target T1, Tyrosine-protein kinase TXK (Homo sapiens) (UniProt P42681).
T1 sequence (whole entry): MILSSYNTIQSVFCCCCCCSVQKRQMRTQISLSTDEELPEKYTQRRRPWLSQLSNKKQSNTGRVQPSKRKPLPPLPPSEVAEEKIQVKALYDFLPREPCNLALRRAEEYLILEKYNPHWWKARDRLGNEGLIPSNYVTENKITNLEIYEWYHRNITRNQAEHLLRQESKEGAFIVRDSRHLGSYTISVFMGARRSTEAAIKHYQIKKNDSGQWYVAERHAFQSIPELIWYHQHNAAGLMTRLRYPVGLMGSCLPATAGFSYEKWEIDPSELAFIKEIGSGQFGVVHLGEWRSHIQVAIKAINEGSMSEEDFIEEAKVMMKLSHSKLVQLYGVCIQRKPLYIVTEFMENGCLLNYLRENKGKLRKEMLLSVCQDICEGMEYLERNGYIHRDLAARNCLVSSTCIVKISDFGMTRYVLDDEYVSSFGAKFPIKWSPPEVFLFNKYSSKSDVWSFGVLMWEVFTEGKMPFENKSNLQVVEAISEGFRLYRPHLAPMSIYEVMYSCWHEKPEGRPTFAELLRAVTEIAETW
The note with it: at 0.1 µM.

Assay [7] has as its target T1, Tyrosine-protein kinase TXK (Homo sapiens). The note with it: at 1 µM.
In assay [8] the target is Non-receptor tyrosine-protein kinase TYK2 (Homo sapiens) (UniProt P29597). The conditions noted are these: at 0.1 µM.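 Further: each value is a mean of the inhibition readings.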
In assay [9] the target is T2, Dual specificity protein kinase TTK (Homo sapiens) (UniProt P33981).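 Further: reported figures are mean TTK inhibition at 1 µM.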
T2 sequence (whole entry): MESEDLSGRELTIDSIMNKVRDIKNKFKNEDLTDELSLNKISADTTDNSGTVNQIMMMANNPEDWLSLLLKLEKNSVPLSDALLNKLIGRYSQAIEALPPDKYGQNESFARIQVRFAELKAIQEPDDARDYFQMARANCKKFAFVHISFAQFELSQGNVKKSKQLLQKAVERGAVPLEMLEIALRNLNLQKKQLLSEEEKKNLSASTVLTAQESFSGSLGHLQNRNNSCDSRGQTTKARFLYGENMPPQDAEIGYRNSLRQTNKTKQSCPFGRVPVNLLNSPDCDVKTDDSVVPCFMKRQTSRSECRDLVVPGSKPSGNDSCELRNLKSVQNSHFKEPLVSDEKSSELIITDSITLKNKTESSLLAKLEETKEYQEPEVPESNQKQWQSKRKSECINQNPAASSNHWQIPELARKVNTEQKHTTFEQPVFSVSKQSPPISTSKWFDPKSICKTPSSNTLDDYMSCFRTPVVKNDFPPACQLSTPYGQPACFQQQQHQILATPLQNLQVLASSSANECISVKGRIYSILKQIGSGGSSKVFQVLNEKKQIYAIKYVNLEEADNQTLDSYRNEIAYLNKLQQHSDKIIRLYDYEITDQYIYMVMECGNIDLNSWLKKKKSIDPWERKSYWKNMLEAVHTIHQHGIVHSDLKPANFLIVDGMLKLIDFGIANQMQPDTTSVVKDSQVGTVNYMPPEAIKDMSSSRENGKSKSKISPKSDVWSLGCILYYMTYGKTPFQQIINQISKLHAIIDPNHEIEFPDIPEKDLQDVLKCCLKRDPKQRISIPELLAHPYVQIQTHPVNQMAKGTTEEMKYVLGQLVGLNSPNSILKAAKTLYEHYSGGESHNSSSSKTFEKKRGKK
The note with it: at 1 µM.

In assay [10] the target is T3, Aurora kinase A (Homo sapiens) (UniProt O14965).
T3 sequence (whole entry): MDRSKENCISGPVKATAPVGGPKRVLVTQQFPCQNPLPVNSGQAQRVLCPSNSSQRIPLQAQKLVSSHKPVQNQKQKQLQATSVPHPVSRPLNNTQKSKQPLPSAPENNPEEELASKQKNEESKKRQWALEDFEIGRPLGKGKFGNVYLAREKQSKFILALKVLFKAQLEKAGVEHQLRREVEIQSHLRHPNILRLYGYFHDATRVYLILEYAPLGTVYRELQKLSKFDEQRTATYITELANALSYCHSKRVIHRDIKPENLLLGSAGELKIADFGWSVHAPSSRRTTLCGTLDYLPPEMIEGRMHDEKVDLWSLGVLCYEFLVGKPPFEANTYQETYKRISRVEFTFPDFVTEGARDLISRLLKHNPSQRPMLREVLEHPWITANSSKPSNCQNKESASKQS
The note with it: at 0.1 µM.

Assay [11] has as its target T3, Aurora kinase A (Homo sapiens). The conditions noted are these: at 1 µM.
Assay [12] deals with Aurora kinase B (Homo sapiens) (UniProt Q96GD4). The conditions noted are these: at 0.1 µM.
Assay [13] has the same target. The note with it: at 1 µM.
Assay [14] deals with T4, Aurora kinase C (Homo sapiens) (UniProt Q9UQB9).
T4 sequence (whole entry): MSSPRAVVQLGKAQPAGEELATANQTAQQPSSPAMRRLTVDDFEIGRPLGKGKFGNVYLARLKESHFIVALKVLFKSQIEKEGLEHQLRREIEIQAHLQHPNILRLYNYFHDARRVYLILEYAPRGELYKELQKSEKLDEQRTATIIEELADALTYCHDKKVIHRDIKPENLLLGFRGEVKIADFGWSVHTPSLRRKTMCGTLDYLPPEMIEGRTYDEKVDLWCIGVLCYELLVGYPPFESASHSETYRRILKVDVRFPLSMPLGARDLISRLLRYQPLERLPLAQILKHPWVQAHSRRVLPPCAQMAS
The conditions noted are these: at 0.1 µM.

Assay [15] addresses T4, Aurora kinase C (Homo sapiens). The note with it: at 1 µM.
The target in assay [16] is Serine/threonine-protein kinase 10 (Homo sapiens) (UniProt O94804). The conditions noted are these: at 0.1 µM.
Assay [17] shares this target. The conditions noted are these: at 1 µM.
The target in assay [18] is T5, Mitogen-activated protein kinase kinase kinase kinase 2 (Homo sapiens) (UniProt Q12851).
T5 sequence (whole entry): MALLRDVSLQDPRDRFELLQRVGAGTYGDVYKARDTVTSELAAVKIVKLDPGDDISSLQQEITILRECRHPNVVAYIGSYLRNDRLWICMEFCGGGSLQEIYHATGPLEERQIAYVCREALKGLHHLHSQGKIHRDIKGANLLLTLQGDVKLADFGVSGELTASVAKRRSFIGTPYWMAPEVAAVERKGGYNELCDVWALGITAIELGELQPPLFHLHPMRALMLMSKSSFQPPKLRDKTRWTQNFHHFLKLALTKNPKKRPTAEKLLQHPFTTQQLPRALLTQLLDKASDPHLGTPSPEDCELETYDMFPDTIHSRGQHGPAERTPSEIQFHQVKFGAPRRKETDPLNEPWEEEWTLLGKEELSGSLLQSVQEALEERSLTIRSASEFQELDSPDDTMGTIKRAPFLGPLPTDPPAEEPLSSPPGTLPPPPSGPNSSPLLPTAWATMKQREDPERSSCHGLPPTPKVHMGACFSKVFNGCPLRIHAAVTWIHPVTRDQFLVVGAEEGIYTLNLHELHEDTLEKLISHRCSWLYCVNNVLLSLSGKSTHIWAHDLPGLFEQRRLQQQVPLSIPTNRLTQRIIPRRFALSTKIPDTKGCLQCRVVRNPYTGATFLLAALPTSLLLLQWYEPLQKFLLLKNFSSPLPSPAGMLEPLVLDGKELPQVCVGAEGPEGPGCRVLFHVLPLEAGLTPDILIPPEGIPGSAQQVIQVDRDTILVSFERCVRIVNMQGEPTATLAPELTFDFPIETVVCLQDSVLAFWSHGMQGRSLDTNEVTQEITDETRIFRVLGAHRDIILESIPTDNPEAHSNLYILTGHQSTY
The note with it: at 0.1 µM.

The target in assay [19] is T5, Mitogen-activated protein kinase kinase kinase kinase 2 (Homo sapiens). The note with it: at 1 µM.
Assay [20] deals with Mitogen-activated protein kinase kinase kinase kinase 4 (Homo sapiens) (UniProt O95819). The conditions noted are these: at 0.1 µM.
Chain of Mitogen-activated protein kinase kinase kinase kinase 4 (Homo sapiens) (O95819 2-1239 limits assumed): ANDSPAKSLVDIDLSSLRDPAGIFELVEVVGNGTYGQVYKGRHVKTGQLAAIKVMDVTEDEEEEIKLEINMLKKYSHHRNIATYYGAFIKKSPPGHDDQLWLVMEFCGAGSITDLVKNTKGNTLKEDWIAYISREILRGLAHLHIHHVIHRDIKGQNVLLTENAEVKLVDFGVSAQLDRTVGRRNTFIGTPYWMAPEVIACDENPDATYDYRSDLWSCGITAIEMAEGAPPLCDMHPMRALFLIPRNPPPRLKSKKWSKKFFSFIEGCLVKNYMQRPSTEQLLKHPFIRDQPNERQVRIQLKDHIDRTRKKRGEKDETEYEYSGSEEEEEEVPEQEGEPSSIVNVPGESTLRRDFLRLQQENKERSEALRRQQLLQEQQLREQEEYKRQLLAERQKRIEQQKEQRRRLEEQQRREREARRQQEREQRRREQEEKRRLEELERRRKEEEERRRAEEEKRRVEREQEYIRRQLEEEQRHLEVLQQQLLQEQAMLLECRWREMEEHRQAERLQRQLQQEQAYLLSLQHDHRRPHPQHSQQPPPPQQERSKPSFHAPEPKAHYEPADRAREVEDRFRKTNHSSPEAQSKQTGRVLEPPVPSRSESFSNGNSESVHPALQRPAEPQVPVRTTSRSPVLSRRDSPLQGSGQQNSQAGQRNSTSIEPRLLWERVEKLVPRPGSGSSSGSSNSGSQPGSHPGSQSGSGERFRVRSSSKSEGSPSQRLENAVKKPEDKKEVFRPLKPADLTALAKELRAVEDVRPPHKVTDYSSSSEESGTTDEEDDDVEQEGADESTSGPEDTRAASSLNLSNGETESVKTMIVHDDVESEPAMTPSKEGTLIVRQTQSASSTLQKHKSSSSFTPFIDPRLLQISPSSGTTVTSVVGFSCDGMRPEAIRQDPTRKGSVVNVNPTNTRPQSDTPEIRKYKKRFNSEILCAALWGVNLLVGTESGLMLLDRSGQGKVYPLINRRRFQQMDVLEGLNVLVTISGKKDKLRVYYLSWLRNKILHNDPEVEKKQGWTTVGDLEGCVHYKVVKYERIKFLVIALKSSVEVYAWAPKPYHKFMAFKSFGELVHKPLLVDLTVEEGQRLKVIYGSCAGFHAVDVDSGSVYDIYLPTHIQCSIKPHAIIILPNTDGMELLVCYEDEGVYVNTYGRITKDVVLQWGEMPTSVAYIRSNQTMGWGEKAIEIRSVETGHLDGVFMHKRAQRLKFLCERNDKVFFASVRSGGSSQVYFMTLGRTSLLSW

Chain of Non-receptor tyrosine-protein kinase TYK2 (Homo sapiens) (P29597 whole entry): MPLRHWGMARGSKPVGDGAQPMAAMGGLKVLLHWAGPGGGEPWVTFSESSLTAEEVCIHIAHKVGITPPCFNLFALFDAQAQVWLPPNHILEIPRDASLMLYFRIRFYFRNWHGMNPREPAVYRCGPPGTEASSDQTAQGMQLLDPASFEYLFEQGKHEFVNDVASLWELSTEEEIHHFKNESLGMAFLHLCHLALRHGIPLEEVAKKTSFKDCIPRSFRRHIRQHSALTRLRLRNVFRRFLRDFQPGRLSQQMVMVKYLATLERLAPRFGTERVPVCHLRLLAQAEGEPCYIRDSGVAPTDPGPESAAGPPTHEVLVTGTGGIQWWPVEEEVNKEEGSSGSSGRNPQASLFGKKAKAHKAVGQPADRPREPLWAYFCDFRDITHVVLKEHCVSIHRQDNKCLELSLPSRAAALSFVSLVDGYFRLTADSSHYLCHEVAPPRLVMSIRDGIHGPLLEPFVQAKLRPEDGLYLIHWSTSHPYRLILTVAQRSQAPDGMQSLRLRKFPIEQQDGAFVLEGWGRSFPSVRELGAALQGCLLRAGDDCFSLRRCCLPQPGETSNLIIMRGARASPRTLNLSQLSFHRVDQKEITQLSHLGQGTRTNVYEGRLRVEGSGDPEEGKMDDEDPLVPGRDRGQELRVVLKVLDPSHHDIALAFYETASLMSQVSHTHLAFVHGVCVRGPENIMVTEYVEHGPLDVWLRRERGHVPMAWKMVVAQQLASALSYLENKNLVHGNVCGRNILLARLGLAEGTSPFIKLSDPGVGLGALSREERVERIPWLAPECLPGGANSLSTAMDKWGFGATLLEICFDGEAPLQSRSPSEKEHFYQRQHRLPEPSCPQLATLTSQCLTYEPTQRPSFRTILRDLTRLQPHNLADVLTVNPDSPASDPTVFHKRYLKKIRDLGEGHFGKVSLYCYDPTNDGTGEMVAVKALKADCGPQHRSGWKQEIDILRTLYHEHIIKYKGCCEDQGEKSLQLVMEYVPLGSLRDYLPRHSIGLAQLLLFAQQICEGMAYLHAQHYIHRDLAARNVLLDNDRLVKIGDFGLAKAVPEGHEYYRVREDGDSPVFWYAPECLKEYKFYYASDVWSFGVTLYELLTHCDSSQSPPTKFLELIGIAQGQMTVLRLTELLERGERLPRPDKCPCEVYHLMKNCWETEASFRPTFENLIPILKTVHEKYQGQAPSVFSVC
Chain of NT-3 growth factor receptor (Homo sapiens) (Q16288 32-839 limits assumed): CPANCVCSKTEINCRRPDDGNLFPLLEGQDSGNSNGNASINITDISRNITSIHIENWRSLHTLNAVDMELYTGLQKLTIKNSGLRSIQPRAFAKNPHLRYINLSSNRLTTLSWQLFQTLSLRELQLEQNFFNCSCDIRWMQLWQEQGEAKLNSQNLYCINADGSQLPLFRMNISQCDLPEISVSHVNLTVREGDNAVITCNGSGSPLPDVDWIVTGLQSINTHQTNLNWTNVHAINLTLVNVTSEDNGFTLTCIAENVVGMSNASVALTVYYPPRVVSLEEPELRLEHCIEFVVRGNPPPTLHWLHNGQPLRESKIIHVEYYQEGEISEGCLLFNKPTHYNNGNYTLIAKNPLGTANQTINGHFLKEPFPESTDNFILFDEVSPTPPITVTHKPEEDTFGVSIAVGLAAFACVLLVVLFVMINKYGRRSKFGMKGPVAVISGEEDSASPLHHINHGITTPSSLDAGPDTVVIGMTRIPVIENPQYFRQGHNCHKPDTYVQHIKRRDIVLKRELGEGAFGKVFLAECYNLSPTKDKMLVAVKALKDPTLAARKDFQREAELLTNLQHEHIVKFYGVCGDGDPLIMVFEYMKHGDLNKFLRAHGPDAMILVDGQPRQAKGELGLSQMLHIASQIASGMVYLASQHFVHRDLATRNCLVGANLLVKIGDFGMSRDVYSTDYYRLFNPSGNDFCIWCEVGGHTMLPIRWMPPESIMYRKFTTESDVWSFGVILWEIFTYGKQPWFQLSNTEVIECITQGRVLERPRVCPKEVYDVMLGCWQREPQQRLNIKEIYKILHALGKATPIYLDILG
Chain of Aurora kinase B (Homo sapiens) (Q96GD4 whole entry): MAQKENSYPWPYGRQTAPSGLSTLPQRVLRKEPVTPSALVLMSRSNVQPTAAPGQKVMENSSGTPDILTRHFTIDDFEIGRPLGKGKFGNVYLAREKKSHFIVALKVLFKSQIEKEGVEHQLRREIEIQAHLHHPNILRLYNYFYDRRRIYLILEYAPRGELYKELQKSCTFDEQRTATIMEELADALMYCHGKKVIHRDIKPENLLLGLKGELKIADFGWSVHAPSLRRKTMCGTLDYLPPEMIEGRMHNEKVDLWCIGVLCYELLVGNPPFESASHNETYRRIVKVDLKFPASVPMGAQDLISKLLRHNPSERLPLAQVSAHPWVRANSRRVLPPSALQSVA
Chain of High affinity nerve growth factor receptor (Homo sapiens) (P04629 33-796 limits assumed): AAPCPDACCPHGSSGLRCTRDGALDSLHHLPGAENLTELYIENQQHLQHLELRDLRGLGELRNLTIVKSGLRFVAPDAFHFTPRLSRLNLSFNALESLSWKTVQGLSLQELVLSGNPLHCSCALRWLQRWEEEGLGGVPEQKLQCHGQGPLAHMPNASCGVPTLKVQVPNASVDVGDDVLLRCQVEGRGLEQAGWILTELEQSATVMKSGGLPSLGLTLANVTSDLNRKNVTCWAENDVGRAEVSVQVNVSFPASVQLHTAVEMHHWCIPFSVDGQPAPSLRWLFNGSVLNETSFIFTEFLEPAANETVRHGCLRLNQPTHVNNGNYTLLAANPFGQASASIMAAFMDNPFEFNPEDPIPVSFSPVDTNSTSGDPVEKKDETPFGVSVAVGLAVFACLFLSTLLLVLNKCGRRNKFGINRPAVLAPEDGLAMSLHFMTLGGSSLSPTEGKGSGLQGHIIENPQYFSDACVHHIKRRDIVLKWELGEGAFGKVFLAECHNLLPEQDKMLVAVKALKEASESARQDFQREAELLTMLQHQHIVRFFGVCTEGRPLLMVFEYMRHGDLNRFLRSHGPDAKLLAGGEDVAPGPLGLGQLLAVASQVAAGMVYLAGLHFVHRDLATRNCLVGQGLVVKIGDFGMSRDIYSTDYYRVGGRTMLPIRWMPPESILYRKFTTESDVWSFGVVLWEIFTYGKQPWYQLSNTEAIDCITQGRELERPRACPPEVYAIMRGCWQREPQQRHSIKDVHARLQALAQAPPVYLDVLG

For orientation: inhibition means the change of the read-out against control, counted positive when it falls. On to `CC1=C(C(=O)Nc2ccc3[nH]ncc3c2)C(c2ccc(F)cc2)N=C(c2ccc(C(F)(F)F)nc2)N1` (stereo not given), for which the inhibition in assay [1] came out at 4.07%; in assay [2] it was 1.02%; in [3] it was 1.46%; in assay [4] it was 2.88%; in assay [5], 3.8%; in assay [6] it was 3.02%. For the same compound, the inhibition in [7] was 4.16%; in assay [8], -0.65%; in [9] it was -4.56%; in assay [10], 4.97%; in assay [11] it was 51%; in assay [12], 3.38%. Moreover, the inhibition worked out at 16.9% in assay [13]; 3.47% in assay [14]; 21.3% in assay [15]; 0.31% in [16]; 2.22% in assay [17]; 1.59% in [18]. Besides, the inhibition in assay [19] was determined as 2.35%; in assay [20], 2.89%.
Take `CN(C)CCNC(=O)Nc1ccc(N(C)c2ccnc(Nc3ccc(CS(C)(=O)=O)cc3)n2)cc1`: the inhibition in [1] came to 7.1%; in [2], 2.82%; in assay [3] it was 9.09%; in assay [4], 4.45%; in assay [5] it was 11.9%; in [6], 8.39%. Moreover, the inhibition is 34.3% in assay [7]; -2.14% in [8]; 11.4% in assay [9]; 13.7% in assay [10]; 79% in assay [11]; 21.6% in assay [12]. Moreover, the inhibition in [13] came to 69.1%; in assay [14] it was 21.9%; in [15], 94.5%; in [16], 7.91%; in assay [17], 36.7%; in assay [18] it was 0.59%. The inhibition worked out at 2.02% in assay [19] and 4.07% in [20].
For `NS(=O)(=O)c1ccc(N/N=C2\C(=O)Nc3cccc(CCc4ccncc4)c32)cc1`, the inhibition in assay [1] was 19.1%; in assay [2], 17%; in [3], 45.4%; in assay [4], 17.3%; in [5], 41.9%; in assay [6], 2.92%. Besides, the inhibition in assay [7] is 8.22%; in assay [8] it was -0.26%; in assay [9], 38.7%; in [10], 28.1%; in [11] it was 20.6%; in assay [12], 3.64%. Further, the inhibition is 7.9% in [13]; 5% in [14]; 8.21% in assay [15]; -0.95% in assay [16]; 0.03% in [17]; 1.75% in [18]. In addition, the inhibition came out at 3.46% in assay [19] and 4.39% in [20].
In the case of `COc1ccccc1-c1cc(/C=C2\C(=O)Nc3ncc(Br)cc32)cc(Br)c1O`, the inhibition stood at 61.7% in assay [1]; 38.7% in [2]; 89.2% in [3]; 41.7% in [4]; 93.9% in assay [5]; 3.05% in [6]. Besides, the inhibition in [7] is 6.65%; in [8], -5.9%; in [9], 9.88%; in assay [10], 13.4%; in [11], 93%; in assay [12] it was 12.4%. The inhibition worked out at 57.2% in assay [13]; 7.31% in assay [14]; 87.5% in assay [15]; 5.49% in [16]; 5.99% in assay [17]; 0.42% in assay [18]. Moreover, the values for the inhibition in assay [19] and in assay [20] were 5.34% and 5.7%, respectively.
On to `Cn1c(-c2nonc2N)nc2cnccc21`, for which the inhibition was determined as 0.76% in assay [1]; 1.23% in assay [2]; 0.53% in assay [3]; 2% in assay [4]; 1.22% in assay [5]; 4.05% in assay [6]. Further, the inhibition in [7] was 4.22%; in assay [8], -2.09%; in assay [9] it was 8.28%; in assay [10] it was 1.22%; in assay [11] it was 7.19%; in [12] it was 1.6%. Besides, the inhibition was 4.18% in [13]; 1.42% in [14]; 4.49% in [15]; 4.28% in [16]; 7.08% in assay [17]; 0.8% in assay [18]. The inhibition worked out at 6.6% in [19] and 6.14% in [20].
With `CCOc1ccc2c(-c3ccnc(Nc4cc(OC)cc(C(F)(F)F)c4)n3)cnn2n1`, the inhibition was 3.16% in assay [1]; -1.33% in assay [2]; 3.13% in [3]; -1.23% in [4]; 4.94% in assay [5]; 0.98% in [6]. Moreover, the inhibition in assay [7] is 3.69%; in assay [8] it was -2.65%; in [9] it was 8.93%; in assay [10], 0.65%; in assay [11], 13%; in assay [12], 2.18%. Further, the inhibition in assay [13] was 8.92%; in assay [14] it was 1.08%; in assay [15], 4.09%; in assay [16], -0.06%; in assay [17], 3.44%; in [18], 0.08%. For the same compound, the inhibition in assay [19] turned out to be 2.69%; in assay [20], 1.85%.
